PubChem BioAssay AID463173 (ICCB-Longwood Screening Facility, Harvard Medical School, 2010)
Out of some 52,000 compounds screened, about 1,700 (3.3%) were called active. No stated cut-off is given here; in the data, active means survival mostly below about 52% (no sharp cut-off); inactive means mostly above about 56%. Shown is part of a subset that was picked to be rich in actives.

Each molecule was assayed on Wild type (assay: S. aureus survival, RN4220 and DeltatarO strains – OD600, teichoic acid synthesis inhibitors, primary screen (AID 463173)). Conditions: S. aureus RN4220 wild type/DeltatarO growth, OD600, 18 h, hits give low values, screened at 18.75 µg/mL (by protocol).

Row | SMILES | survival
1 | COc1ccc(C2=C(Nc3ccc(C)c(C)c3)c3ccccc3C2=O)cc1 | 90% (inactive)
2 | CCn1c2c(c(=O)n3ncc(C(=O)Nc4ccc(F)cc4Cl)c13)CN(Cc1ccc(OC)cc1)CC2 | 14% (active)
3 | Cc1ccc(-c2nnc(Nc3ccc(F)cc3)c3ccccc23)cc1S(=O)(=O)NC(C)C | 81% (inactive)
4 | c1ccc(N(c2ccccc2)c2nc(-n3nnc4ccccc43)nc(-n3nnc4ccccc43)n2)cc1 | 103% (inactive)
5 | Cc1nc(C)c(C(=O)N/N=C/c2ccc(O)cc2O)cc1C(=O)N/N=C/c1ccc(O)cc1O | 108% (inactive)
6 | COc1cccc(CNC(=O)c2cc(S(=O)(=O)N3CCCCCC3)cn2C)c1 | 85% (inactive)
7 | Cc1ccc(-c2nc3ccc(Cl)cn3c2Nc2ccc3c(c2)OCCO3)o1 | 88% (inactive)
8 | CCOC(=O)c1ccc(N2C(=O)c3n[nH]c(-c4cccs4)c3C2c2ccc(C)cc2)cc1 (stereo not given) | 66% (inactive)
9 | CCc1nn(CC(=O)NCc2cccc(OC)c2)c(=O)c2cc3cc(F)ccc3n12 | 69% (inactive)
10 | COc1ccc(C2=NS(=O)(=O)N(C)C(C(=O)NCc3ccccc3)=C2)cc1OC | 102% (inactive)
11 | Cc1ccc(OC(C)C(=O)NCC2(N3CCOCC3)CCCCC2)cc1C (stereo not given) | 86% (inactive)
12 | CCOc1ccc2[nH]c(=O)c(-c3nc4cccc(C)n4c3NCc3ccco3)cc2c1 | 108% (inactive)
13 | CCn1ccc2cc(S(=O)(=O)N3CCC(C(=O)NCC(C)c4ccccc4)CC3)ccc21 (stereo not given) | 87% (inactive)
14 | Cc1ccc(F)cc1NC(=O)CCc1c(C)nn(-c2ccc(N3CCOCC3)nn2)c1C | 113% (inactive)
15 | CCC(C)NC(=O)c1cccc(NC(=O)c2nsc3ccccc23)c1 (stereo not given) | 76% (inactive)
16 | CCc1ccc(NC(=O)CN(c2cc(C)cc(C)c2)S(=O)(=O)c2c(C)[nH]c(=O)[nH]c2=O)cc1 | 68% (inactive)
17 | Cc1ccc(S(=O)(=O)c2nc(-c3cccc(C)c3)oc2N2CCN(c3ccccc3)CC2)cc1 | 117% (inactive)
18 | O=C(Nc1ccc2oc(-c3cccnc3)nc2c1)c1ccc(-c2cccc(OC(F)(F)F)c2)o1 | 80% (inactive)
19 | COc1cc(Nc2nc(SCc3ccccc3Cl)nc3ccccc23)cc(OC)c1 | 95% (inactive)
20 | Cc1cc(Nc2ccccc2Cl)n2nc(-c3ccco3)nc2n1 | 78% (inactive)
21 | CCOc1cccc2cc(-c3cn4c(n3)sc3cc(C)ccc34)c(=O)oc12 | -6% (active)
22 | CC(C)N(Cc1nc(-c2ccc(Cl)cc2)no1)C(=O)c1ccco1 | 76% (inactive)

Row | SMILES | survival
23 | COc1ccc(Nc2c(-c3ccccn3)nc3ccc(Cl)cn23)cc1 | 96% (inactive)
24 | CCOC(=O)N1CCN(c2ncnc3c2cnn3-c2ccccc2)CC1 | 112% (inactive)
25 | CC(C)CN(CC(C)C)CC(O)Cn1cc(/C=C/C(=O)c2ccccc2)c2ccccc21 (stereo not given) | 40% (inactive)
26 | Cc1noc(-c2ccc(-c3noc(-c4ccc(Cl)cc4)n3)cc2)n1 | 87% (inactive)
27 | O=C(NCCC1=CCCCC1)c1ccc2c(=O)n3nc(Nc4ccccc4)sc3nc2c1 | 72% (inactive)
28 | Cc1ccc(C2C=C(c3ccc(Cl)cc3)Nc3nc(NS(=O)(=O)c4ccccc4)nn32)cc1 (stereo not given) | 75% (inactive)
29 | CCOc1cc(CNc2ccc(O)cc2)ccc1OCc1ccc(Cl)cc1 | 10% (active)
30 | CCn1ccc2cc(S(=O)(=O)N3CCC(C(=O)NCc4ccc(F)cc4)CC3)ccc21 | 80% (inactive)
31 | CCC(=O)NCC1(c2ccccc2)CCCC1 | 102% (inactive)
32 | CCCOc1ccc(-c2nc3ccccc3c(=O)o2)cc1 | 70% (inactive)
33 | O=C(CCc1ccccc1)NC1CC(=O)N(c2ccccc2)C1 (stereo not given) | 78% (inactive)
34 | Cc1ccc(CCNC(=O)Cn2nc(-c3ccc(C)cc3)ccc2=O)cc1 | -3% (active)
35 | O=C(CC1N=C2c3ccccc3N=C(SCC(=O)Nc3cccc(Cl)c3)N2C1=O)NCc1cccs1 (stereo not given) | 82% (inactive)
36 | Nc1nc2n(n1)C(c1cccs1)CC(c1ccc(Cl)cc1Cl)N2 (stereo not given) | 106% (inactive)
37 | CNC(=O)CSc1ncnc2sc3c(c12)CCCC3 | 104% (inactive)
38 | N#Cc1c(N2C(=O)C3C4C=CC(C4)C3C2=O)sc2c1CCCC2 (stereo not given) | 108% (inactive)
39 | CCOC(=O)c1ccc(Nc2nc3nonc3nc2Nc2cccc(C)c2C)cc1 | 0% (active)
40 | Cc1ccc(Cl)cc1NCc1nnc2n1CCCCC2 | 75% (inactive)
41 | COc1ccccc1C(=O)Nc1sc(Nc2ccccc2)nc1C(N)=O | 146% (inactive)
42 | O=S(=O)(c1ccccc1)c1nc(-c2ccc(F)cc2)oc1N1CCCCCC1 | 19% (inactive)
43 | CCCCN1C(=O)C(O)(c2c(C)[nH]c3ccccc23)c2cc(Br)ccc21 (stereo not given) | 36% (inactive)
44 | CCCCCn1c(NCc2ccccc2OC)nc2ccccc21 | -5% (active)

Row | SMILES | survival
45 | Cc1ccc(C(=O)Nc2ccc(-c3nc4ccccc4s3)c(O)c2)c(C)c1 | 91% (inactive)
46 | CCN1CCOC(=O)C1CC(=O)Nc1ccc(C(C)=O)cc1 (stereo not given) | 65% (inactive)
47 | CCOC(=O)c1sc2cccc(F)c2c1S(=O)(=O)Nc1ccccc1F | 124% (inactive)
48 | O=C(Nc1cccc(Br)c1)c1cc(-c2ccc3c(c2)OCCO3)on1 | 80% (inactive)
49 | Cc1cccc(NC(=O)CCNS(=O)(=O)c2ccc3c(c2)CCCC(=O)N3)c1C | 80% (inactive)
50 | O=C(NCCc1ccccc1)c1cnn(-c2ccc(F)cc2)c1-n1cccc1 | 49% (inactive)
51 | CCC(C)S(=O)(=O)c1oc(-c2ccc(F)cc2)nc1S(=O)(=O)c1ccc(F)cc1 (stereo not given) | 49% (inactive)
52 | CCCCSc1ncnc2c1c(-c1ccccc1)cn2-c1cccc(F)c1 | 84% (inactive)
53 | CCN(CC)S(=O)(=O)c1ccc2c(c1)N(CC(=O)Nc1c(C)cccc1C)C(=O)C1CCCN21 (stereo not given) | 73% (inactive)
54 | Cc1ccc2c(c1)C(C)(c1ccccc1)CC(C)(C)N2C(=O)c1ccc(F)cc1 (stereo not given) | -2% (active)
55 | CCCCN1CC(c2nc3ccccc3n2CCCCOc2c(C)cccc2C)CC1=O (stereo not given) | 61% (inactive)
56 | CCc1cccc(-n2nnc(-c3nsc(NC(=O)c4cccs4)n3)c2C)c1 | -6% (active)
57 | Cn1c(C(=O)NCCc2ccccc2)cc2cc(S(=O)(=O)N3CCCCC3)ccc21 | 73% (inactive)
58 | O=C(NCCc1ccc(Cl)cc1)C1COc2ccccc2C1 (stereo not given) | 88% (inactive)
59 | Cc1ccc(/C=C/c2nc3ccccc3n2S(=O)(=O)c2ccc(Br)cc2)cc1 | 70% (inactive)
60 | Cc1cc(C)cc(NC(=O)CCCc2nnc3n(CC(C)C)c(=O)c4sccc4n23)c1 | 97% (inactive)
61 | Cc1cc(C)cc(NC(c2nnc(-c3cccc(F)c3)o2)c2ccc(F)cc2Cl)c1 (stereo not given) | 37% (inactive)
62 | Cc1ccc(-c2nc(NC(=O)CSc3cc(C)c4ccccc4n3)ns2)cc1 | 71% (inactive)
63 | COC(=O)/C=C1/C(=O)N(C(C)=O)c2ccccc21 | 108% (inactive)
64 | COc1ccc(S(=O)(=O)NCCc2csc3nc(-c4ccccc4)nn23)cc1OC | 71% (inactive)
65 | CCCSCCCNC(=O)C1CCN(c2nc3ccccc3nc2C(F)(F)F)CC1 | -3% (active)
66 | Cc1cccc(C(=O)Nc2ccc(N3CCN(c4ccc(F)cc4)CC3)c(C(=O)O)c2)c1 | 63% (inactive)

Row | SMILES | survival
67 | COc1ccc2c(c1)c1c(c(=O)n(Cc3ccccc3)c(=O)n1CC(=O)Nc1ccc(C)cc1C)n2C | -4% (active)
68 | C=Cc1ccc(CN2C(=O)N(c3cccc(Cl)c3)S(=O)(=O)c3ccccc32)cc1 | 57% (inactive)
69 | CCCCNC(=O)C(CC)Sc1nc2ccccc2c(=O)n1CCc1ccc(OC)c(OC)c1 (stereo not given) | 127% (inactive)
70 | CC1CCN(C(=O)CSc2c3c(nc4ccc(Cl)cc24)CCCC3)CC1 | -1% (active)
71 | N#CCCCn1c(=O)oc2ccccc21 | 84% (inactive)
72 | COc1ccc(-c2noc(Cn3c(=O)c4ccccc4n(CC(=O)Nc4cccc(OC)c4)c3=O)n2)cc1 | 82% (inactive)
73 | COc1ccc(C2CC(=O)c3cc(-c4nc(-c5ccc(Cl)cc5)c(C)s4)c(=O)[nH]c3C2)cc1 (stereo not given) | 71% (inactive)
74 | Cc1ccc(C)c(Cn2c(-c3cccs3)nc3ccccc32)c1 | 8% (active)
75 | CCn1c2ccccc2c2cc(CN3CCN(Cc4ccc(Cl)cc4)CC3)ccc21 | -2% (active)
76 | CCN(Cc1ccccc1)C(c1cccnc1)c1nnnn1Cc1ccccc1 (stereo not given) | 106% (inactive)
77 | O=C(CSc1nccn1Cc1ccc(F)cc1)Nc1nc2ccccc2s1 | 82% (inactive)
78 | CCOC(=O)c1cnc2ccc(OC)cc2c1NCCc1ccccc1 | 0% (active)
79 | CCOc1cccc2cc(-c3nc4sc5c(c4c(=O)[nH]3)CCC(C)C5)c(=O)oc12 (stereo not given) | 119% (inactive)
80 | COc1cc(C(=O)n2nc(C)c(Sc3ccc(Cl)cc3)c2C)cc(OC)c1OC | 47% (inactive)
81 | COc1ccc(OC)c(NC(=O)c2nc(S(=O)(=O)Cc3ccc(F)cc3)ncc2Cl)c1 | -3% (active)
82 | CCc1nc2ccc(C(=O)N3CCN(c4ccccc4F)CC3)cc2nc1CC | 68% (inactive)
83 | Cc1ccc(-n2ncc3c(NCCC4=CCCCC4)ncnc32)cc1 | -3% (active)
84 | Cc1cccc(NC(=O)CN2c3ccccc3S(=O)(=O)c3ccccc32)c1C | -3% (active)
85 | Cc1ccc(NC(=O)Nc2nnc(N(C)Cc3ccccc3)s2)cc1 | 101% (inactive)
